From PubChem BioAssay AID493231 (Broad Institute, 2011) come the findings set out here.

Entries with a potency or affinity are not part of this list. Activity calls are given as the source filed them. How the calls were made is not given here.

Sequence of Acyl-homoserine lactone acylase PvdQ (Pseudomonas aeruginosa (strain ATCC 15692 / DSM 22644 / CIP 104116 / JCM 14847 / LMG 12228 / 1C / PRS 101 / PAO1)) (Q9I194 whole entry, looked up): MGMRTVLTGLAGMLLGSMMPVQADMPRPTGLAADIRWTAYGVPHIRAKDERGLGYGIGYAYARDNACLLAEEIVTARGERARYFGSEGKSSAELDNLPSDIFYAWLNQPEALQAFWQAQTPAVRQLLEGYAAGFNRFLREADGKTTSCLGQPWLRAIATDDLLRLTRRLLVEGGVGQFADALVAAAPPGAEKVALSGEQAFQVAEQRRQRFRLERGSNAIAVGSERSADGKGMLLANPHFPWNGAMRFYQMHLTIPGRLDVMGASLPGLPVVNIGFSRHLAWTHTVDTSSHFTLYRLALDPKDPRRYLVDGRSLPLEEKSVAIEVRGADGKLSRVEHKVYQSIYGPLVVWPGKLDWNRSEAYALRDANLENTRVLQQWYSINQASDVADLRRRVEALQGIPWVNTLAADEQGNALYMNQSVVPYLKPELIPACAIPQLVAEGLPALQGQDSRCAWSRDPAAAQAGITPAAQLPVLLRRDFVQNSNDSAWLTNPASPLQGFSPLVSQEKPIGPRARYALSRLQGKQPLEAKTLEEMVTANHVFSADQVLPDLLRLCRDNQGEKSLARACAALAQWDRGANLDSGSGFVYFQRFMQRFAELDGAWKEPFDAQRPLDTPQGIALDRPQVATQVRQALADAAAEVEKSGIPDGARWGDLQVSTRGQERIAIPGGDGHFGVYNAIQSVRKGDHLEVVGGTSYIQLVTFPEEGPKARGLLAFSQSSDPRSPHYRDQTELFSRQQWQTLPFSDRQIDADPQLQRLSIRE

The test concerns the target Acyl-homoserine lactone acylase PvdQ (Pseudomonas aeruginosa (strain ATCC 15692 / DSM 22644 / CIP 104116 / JCM 14847 / LMG 12228 / 1C / PRS 101 / PAO1)) (UniProt Q9I194). Briefly: P. aeruginosa PvdQ acylase inhibitors, dose response, biochemical, fluorescence, plate reader and imaging, cherry-picks (AID 493231).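 Further: more negative values mean stronger inhibition of the acylase.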 As to conditions: purified PvdQ acylase, fluorogenic substrate; series mostly up to 10 µM.
On to `CC1(C)CC2(CCO1)NCCN1C(=O)CSC12` (stereo not drawn), for which the compound was called inactive.

Regarding `Cc1cc(N(CCCl)CCCl)ccc1C=NNC(=O)c1cccnc1`, the result was inactive.

Regarding `O=[N+]([O-])c1ccc2c(c1)Cc1cc(O)ccc1-2`, the compound was called inactive.
